Results filed as inconclusive are left out. Activity calls are given as the source filed them. Calls follow the shape of the dose curve; as a rule, active = well fitted activation curve with a large enough effect; inconclusive = small, poorly fitted or top-dose-only effect; inactive = no such curve, though single readings can be large or run the other way.

This test deals with Arylsulfatase A (Homo sapiens) (UniProt P15289). Nature of the test: qHTS screen for enhancers of Arylsulfatase A (ASA1): LOPAC Validation Assay (AID 720538). Particulars: ASA enzyme activity, LOPAC qHTS enhancer assay; series mostly up to 57.5 µM. In short, it runs like this: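 Read-out: fluorescence at Ex=525/Em=598 nm after 1N NaOH final stop. Patient fibroblasts carrying ASA-I179S had 48h compound exposure, then 14h room-temperature pNCS hydrolysis (0.5mM final) in lysis buffer. Signal increase = enhanced activity.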
Chain of Arylsulfatase A (Homo sapiens) (P15289 whole entry, looked up): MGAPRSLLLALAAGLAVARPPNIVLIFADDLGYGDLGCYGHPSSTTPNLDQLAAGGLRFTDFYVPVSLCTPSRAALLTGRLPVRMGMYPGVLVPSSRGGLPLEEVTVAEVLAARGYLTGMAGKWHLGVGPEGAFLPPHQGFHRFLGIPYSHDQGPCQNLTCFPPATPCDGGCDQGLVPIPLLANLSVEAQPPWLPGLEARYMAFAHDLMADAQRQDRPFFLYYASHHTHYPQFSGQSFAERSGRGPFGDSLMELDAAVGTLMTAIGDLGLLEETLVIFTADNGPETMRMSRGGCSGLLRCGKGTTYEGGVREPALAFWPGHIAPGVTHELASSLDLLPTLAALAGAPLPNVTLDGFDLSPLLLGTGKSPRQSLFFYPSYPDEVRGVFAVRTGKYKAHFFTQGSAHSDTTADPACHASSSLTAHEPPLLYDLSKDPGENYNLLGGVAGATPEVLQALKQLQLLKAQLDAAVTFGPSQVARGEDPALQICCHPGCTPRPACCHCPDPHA
As to `CCC1(C)CC(=O)NC1=O` (stereo not given), the result was inactive.
In the case of `CCC1(c2ccc(N)cc2)CCC(=O)NC1=O` (stereo not given), the outcome was inactive.
Consider `O=c1[nH]oc2c1CCNC2`, for which the result was inactive.
With `CN=C(NC#N)NCCSCc1nc[nH]c1C`, the outcome is “inactive; inhibitor; fitted 6.3096 uM”.
In the case of `O=C(O)CCCc1ccc(N(CCCl)CCCl)cc1` it was “inactive”; in that of `COc1ccc2c(c1OC)C(=O)O[C@H]2[C@@H]1c2cc3c(cc2CCN1C)OCO3`, “inactive”.
Consider `C=C(C)[C@H]1CN[C@H](C(=O)O)[C@H]1CC(=O)O`, for which the result was inactive.
Consider `O=P1(N(CCCl)CCCl)NCCCO1` (stereo not given), for which the outcome was inactive.
Regarding `NCCCNCCSP(=O)(O)O`, the result was inactive.
On to `CC(C)c1cccc(C(C)C)c1O`, for which the outcome was inactive.
With `CCCCC/C=C\C/C=C\C/C=C\C/C=C\CCCC(=O)NCC(=O)O`, the result was inactive.
`NCCc1ccc(O)cc1`: the result was inactive.
Consider `CC(NC(C)(C)C)C(=O)c1cccc(Cl)c1` (stereo not given), for which the result was inactive.
In the case of `Cn1c(=O)c2[nH]cnc2n(C)c1=O` it was “inactive”; in that of `CC(C)N(CCC(C(N)=O)(c1ccccc1)c1ccccn1)C(C)C` (stereo not given), “inactive; inhibitor; fitted 0.1901 uM”.

The record behind these values is PubChem BioAssay (NCATS).
